# According to PMC4336329 (PLoS ONE, 2015):
# Hit rate of the full screen: of about 310,000 compounds, about 14,000 (4.5%) showed an effect of 50% or more. Effects have a minus sign here. This excerpt belongs to a sample that is enriched for strong results.
# Biological target: human ether-à-go-go-related gene (hERG) potassium channel (human, UniProt Q12809)
# Assay: primary screen, population patch clamp on CHO cells stably expressing hERG; higher = less effect of the substance
# 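Further: peak tail current of the secondary pulse compared with the same well before compound.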
# Chain of human ether-à-go-go-related gene (hERG) potassium channel (Q12809 whole entry, looked up): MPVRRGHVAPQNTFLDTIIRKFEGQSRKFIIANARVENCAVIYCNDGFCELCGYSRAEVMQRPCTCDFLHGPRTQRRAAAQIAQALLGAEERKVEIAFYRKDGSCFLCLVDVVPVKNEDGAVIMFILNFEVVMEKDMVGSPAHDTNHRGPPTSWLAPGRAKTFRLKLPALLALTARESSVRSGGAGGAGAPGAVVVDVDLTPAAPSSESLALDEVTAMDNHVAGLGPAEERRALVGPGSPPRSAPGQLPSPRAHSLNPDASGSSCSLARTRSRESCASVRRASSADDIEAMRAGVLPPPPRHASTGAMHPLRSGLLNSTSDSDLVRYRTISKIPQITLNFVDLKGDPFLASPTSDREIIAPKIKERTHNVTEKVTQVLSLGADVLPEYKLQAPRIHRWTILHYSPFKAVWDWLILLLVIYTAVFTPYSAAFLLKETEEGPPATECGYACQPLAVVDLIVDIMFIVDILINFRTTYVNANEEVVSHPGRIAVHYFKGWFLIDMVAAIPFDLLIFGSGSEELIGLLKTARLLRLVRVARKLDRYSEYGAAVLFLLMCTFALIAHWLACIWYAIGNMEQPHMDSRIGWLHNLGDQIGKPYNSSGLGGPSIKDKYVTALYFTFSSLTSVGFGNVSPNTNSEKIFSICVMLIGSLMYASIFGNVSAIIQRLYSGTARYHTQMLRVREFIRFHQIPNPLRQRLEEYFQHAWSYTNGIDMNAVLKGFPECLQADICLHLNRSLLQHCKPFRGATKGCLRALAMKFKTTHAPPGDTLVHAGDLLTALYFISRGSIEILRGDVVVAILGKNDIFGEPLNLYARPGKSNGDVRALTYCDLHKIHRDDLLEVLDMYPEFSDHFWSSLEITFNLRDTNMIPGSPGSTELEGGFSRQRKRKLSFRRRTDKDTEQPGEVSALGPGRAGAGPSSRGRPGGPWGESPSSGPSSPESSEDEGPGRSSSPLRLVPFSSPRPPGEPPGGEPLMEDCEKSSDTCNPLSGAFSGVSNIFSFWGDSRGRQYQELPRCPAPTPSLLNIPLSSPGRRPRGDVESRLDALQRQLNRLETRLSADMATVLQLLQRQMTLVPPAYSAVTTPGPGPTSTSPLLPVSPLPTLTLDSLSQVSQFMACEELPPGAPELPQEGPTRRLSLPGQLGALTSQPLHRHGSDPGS
row,SMILES,"hERG current change (%, negative = inhibition) at 10uM [%]"
1,CCC(c1nnc(SCC(=O)Nc2ccc(C(C)=O)cc2)n1C1CCCCC1)N(C)C (stereo not shown),-9.96
2,CCC(=O)c1ccc(N2CCN(C(=O)c3cccc(F)c3)CC2)c(F)c1,-41.6
3,O=C1CC(c2ccco2)CC(O)=C1C=NCCN1CCN(C(=S)Nc2ccccc2)CC1 (stereo not shown),-54.1
4,COc1cc2c(cc1OC)C(c1cc3cc4c(cc3[nH]c1=O)OCO4)N(C(=O)C(C)C)CC2 (stereo not shown),-4.79
5,COc1ccc(CN(C)C(=O)COC(=O)c2ccc3c(c2)OCO3)cc1OC,-3.84
6,COc1ccc(Br)cc1CN1CCCC(C(=O)N2CCCCCC2)C1.O=C(O)C(=O)O (stereo not shown),-62.4
7,Cn1c(-[n+]2c(-c3ccccc3)cc(-c3ccccc3)cc2-c2ccccc2)nc2cc([N+](=O)[O-])ccc21.[I-],-12.2
8,CC(=O)c1ccc(NC(=O)C2C3C=CC(C3=C(c3ccccc3)c3ccccc3)C2C(=O)O)cc1 (stereo not shown),2.53
9,COc1ccc(CNCC(O)(c2ccc(F)cc2)c2ccc(F)cc2)cc1OC,-62.1
10,C=CCN1C(=O)/C(=C/c2ccc(OC)cc2)S/C1=N/c1nccs1,13.4
11,Cc1ccc(NC(=O)CCSc2nnc(-c3ccco3)o2)cc1,9.02
12,Cc1ccc2c(c1)NCC(C(=O)NC1CCC(C)CC1)O2 (stereo not shown),6.16
13,C=CCNC(=O)C1CC(=O)N(c2ccc(OCC(=O)Nc3ccc(OC)cc3)cc2)C1 (stereo not shown),-3.5
14,O=C(c1ccc(Cl)c(Cl)c1)c1cc(-c2ccccn2)c(N2CCOCC2)s1,-29.1
15,CC(=O)OC[C@H]1O[C@@H](Sc2cccc3cccnc23)[C@H](OC(C)=O)[C@@H](OC(C)=O)[C@@H]1OC(C)=O,-11.4
16,Cc1ccccc1C1c2[nH]c3ccccc3c2CCN1Cc1cccn1-c1ncccn1 (stereo not shown),-46.3
17,Cc1nnc(SCC(=O)Nc2ccc(N3CCOCC3)cc2)n1-c1ccccc1,-14.5
18,Cc1ccc(S(=O)(=O)N2CCN(C(=O)COC(=O)CCOc3ccccc3)CC2)c(C)c1,1.16
19,Cn1nccc1C(=O)NC1CCCc2c1cnn2-c1cc(F)cc(F)c1 (stereo not shown),-45.2
20,O=C(NNC(=S)Nc1ccc(Cl)cc1Cl)C1CC1,-24
21,CCOC(=O)N1CCN(c2ccc(C(C)=O)cc2F)CC1,5.68
22,COc1ccc(NC(=S)N(CCN2CCCCC2)Cc2ccco2)cc1,-57.5
23,Cc1ccc(C)c(C(C)NC(=O)c2ccncc2)c1 (stereo not shown),-7.4
24,O=C(CCCn1c(SCC(=O)c2ccc(Cl)cc2)nc2ccccc2c1=O)NCc1ccco1,3.21
25,O=S(=O)(NCc1ccccc1)c1ccc(-n2cccn2)cc1,-16.6
26,O=C(C1CCN(S(=O)(=O)c2ccc(-n3cnnn3)cc2)CC1)N1CCCCC1,-30.1

row,SMILES,"hERG current change (%, negative = inhibition) at 10uM [%]"
1,COc1cccc(NC(=O)CSc2nnc3c(n2)[nH]c2ccc(C)cc23)c1,8.36
2,c1ccc(CCc2cn(C[C@H]3CC[C@@H]([C@@H]4CC[C@H](Cn5cc(CCc6ccccc6)nn5)O4)O3)nn2)cc1,-38.2
3,CN(C)/C=N/c1sccc1C(N)=O,6.62
4,CC(C)(C)C(=O)c1cn(Cc2ccccc2)c2ccccc12,-4.12
5,CC(NCc1cc(Br)ccc1OCC(N)=O)C12CC3CC(CC(C3)C1)C2.Cl (stereo not shown),-55.8
6,COc1ccc(OCC(N)=O)cc1,8.9
7,c1ccc(CCC2CCCCN2Cc2cn[nH]c2-c2cc3ccccc3o2)nc1 (stereo not shown),-74.9
8,COc1ccccc1C(=O)Nc1ccccc1N1CCCCC1,-22.4
9,NC(=O)Nc1cc(Cl)ccc1Cl,2.21
10,Cc1[nH]c(C)c(S(=O)(=O)Nc2ccc(OC(F)(F)F)cc2)c1C(=O)N1CCCCC1,-7.79
11,CCOC(=O)C1=C(N)Oc2cc(C)[nH]c(=O)c2C1c1ccncc1 (stereo not shown),11.9
12,CCCCOCCCNC(=O)N[C@H](C(=O)OC)C(C)C,10.7
13,CN(C)CCCN(C(=O)c1cccs1)c1nc(-c2ccccc2)cs1,-72.8
14,CC(=O)c1cccc(NC(=O)/C(=C\c2ccco2)NC(=O)c2ccco2)c1,-64.3
15,COc1ccc(N2CCN(CC(O)COC(c3ccc(F)cc3)c3ccc(F)cc3)CC2)cc1.O=C(O)C(=O)O (stereo not shown),-81.6
16,O=C(C1CCN(C2CCN(Cc3ccc4cc(F)ccc4n3)CC2)CC1)N1CCCC1,-77.3
17,CN(C)c1ccc(NC(=O)Nc2csc3ccccc23)cc1,18.4
18,O=C(CNC(=O)c1cccs1)NCC(=O)OCc1ccc(F)cc1,-13.1
19,O=C(NCCC1=CCCCC1)C1CCC(=O)N(Cc2ccc(Cl)cc2)C1 (stereo not shown),-2.34
20,Cc1ccc(N2C(=O)CSC2c2cccnc2)cc1F (stereo not shown),5.77
21,CN1CCN(C(=O)c2ccc3nc(-c4ccccc4)c(-c4ccccc4)nc3c2)CC1,6.03
22,CN(CC(=O)Nc1ccc(S(N)(=O)=O)cc1)C1CCCCC1,-1.84
23,O=C(Cc1ccccc1)NC(NCCCN1CCOCC1)(C(F)(F)F)C(F)(F)F,5.2
24,COc1ccc(CCNC(=O)C2CC2)cc1,0.64
25,CCCCCn1c(=N)n(CC(O)COc2ccccc2OC)c2ccccc21.Cl (stereo not shown),-81.1
26,COc1ccc(C(=O)NCc2ccc(N3CCN(C(=O)OC(C)(C)C)CC3)cc2)cc1,-12.7
